PubChem BioAssay AID1159580 (chemical genetic matrix, 2015)
Several values for one entry are separate records, joined by “and”; a condition that tells them apart may be missing. Equal entries are not always repeated. In all, about 5,500 compounds went through this assay and about 2,000 (36%) were called active. Roughly 18% stayed inconclusive and do not appear here. Cut-off read from the data, not from the text of the source: active = normalized growth mostly below about 0.91 (no sharp cut-off); inconclusive = no clear call, values can overlap the other calls; inactive = mostly above about 0.92. This is one part of the list.

Experiment: chemical genetic growth profiling, strain panel (AID 1159580);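 note: tested at 20 µM; growth read once vehicle control cultures reached saturation at 30 °C; 1 = growth at the plate median or of vehicle wells; lower values mean less growth of the strain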
Details: S. cerevisiae deletion strains, growth OD

Measured: normalized growth

N#Cc1c(Cl)cccc1Cl
inactive: locus YAL013W, strain DEP1, hits give low values 1.01 | locus YAL021C, strain ccr4, hits give low values 1.01 | locus YAL026C, strain drs2, hits give low values 0.988 | locus YAL030W, strain snc1, hits give low values 0.979 | locus YBL061C, strain skt5, hits give low values 0.979 | locus YBR009C, strain hhf1, hits give low values 0.959 | locus YBR021W, strain FUR4, hits give low values 1.02 | locus YBR023C, strain chs3, hits give low values 0.981 | locus YBR171W, strain sec66, hits give low values 0.982 | locus YBR229C, strain ROT2, hits give low values 1.01 | locus YBR231C, strain swc5, hits give low values 0.98 | locus YBR279W, strain paf1, hits give low values 0.983 | locus YCL011C, strain gbp2, hits give low values 0.954 | locus YCL016C, strain dcc1, hits give low values 0.983 | locus YCL029C, strain bik1, hits give low values 1.01 | locus YCL069W, strain vba3, hits give low values 0.98 | locus YCR088W, strain abp1, hits give low values 0.985 | locus YDL005C, strain med2, hits give low values 0.977 | locus YDL035C, strain GPR1, hits give low values 1.01 | locus YDL040C, strain nat1, hits give low values 0.991 | locus YDL074C, strain BRE1, hits give low values 1.03 | locus YDL101C, strain DUN1, hits give low values 1.01 | locus YDL134C, strain PPH21, hits give low values 1 | locus YDL185W, strain tfp1, hits give low values 1.01 | locus YDL192W, strain arf1, hits give low values 1.01 | locus YDR001C, strain nth1, hits give low values 0.977 | locus YDR069C, strain doa4, hits give low values 0.983 | locus YDR101C, strain arx1, hits give low values 1.01 | locus YDR137W, strain rgp1, hits give low values 1.01 | locus YDR150W, strain NUM1, hits give low values 1.01 | locus YDR159W, strain sac3, hits give low values 0.995 | locus YDR162C, strain NBP2, hits give low values 1.01 | locus YDR195W, strain ref2 0.991 | locus YDR297W, strain sur2, hits give low values 0.972 | locus YDR318W, strain mcm21, hits give low values 1.01 | locus YDR334W, strain swr1, hits give low values 0.952 | locus YDR335W, strain msn5, hits give low values 0.977 | locus YDR388W, hits give low values 1.01 | locus YDR392W, strain spt3, hits give low values 1 | locus YDR502C, strain sam2, hits give low values 1.01 | locus YEL003W, strain gim4, hits give low values 0.969 | locus YEL037C, strain rad23, hits give low values 0.981 | locus YEL061C, strain CIN8 (second series), hits give low values 0.98 | locus YEL061C, strain CIN8, hits give low values 1.01 | locus YER015W, strain faa2, hits give low values 0.98 | locus YER016W, strain bim1, hits give low values 0.979 | locus YER110C, hits give low values 1 | locus YER111C, strain swi4, hits give low values 0.965 | locus YER155C, strain BEM2 (second series), hits give low values 0.975 | locus YER155C, strain BEM2, hits give low values 1.01 | locus YER167W, strain BCK2, hits give low values 1.01 | locus YFR010W, strain ubp6, hits give low values 0.98 | locus YGL078C, strain dbp3, hits give low values 1.01 | locus YGL086W, strain mad1, hits give low values 1.01 | locus YGL167C, strain pmr1, hits give low values 0.978 | locus YGL173C, strain kem1, hits give low values 0.99 | locus YGL227W, strain vid30, hits give low values 0.974 | locus YGL240W, strain doc1, hits give low values 0.965 | locus YGL248W, strain PDE1, hits give low values 1 | locus YGL253W, strain hxk2, hits give low values 0.987 | locus YGR078C, strain PAC10, hits give low values 1.01 | locus YGR135W, strain pre9, hits give low values 1.01 | locus YGR229C, strain SMI1, hits give low values 1.02 | locus YGR252W, strain gcn5, hits give low values 1.09 | locus YHR013C, strain ard1, hits give low values 1.02 | locus YHR027C, strain rpn1, hits give low values 0.977 | locus YHR030C, strain SLT2, hits give low values 1.02 and 0.941 | locus YHR079C, strain IRE1 (second series), hits give low values 1.01 | locus YHR079C, strain IRE1, hits give low values 0.965 | locus YHR094C, strain hxt1, hits give low values 1.01 | locus YHR129C, strain ARP1, hits give low values 1.01 | locus YHR142W, strain chs7, hits give low values 0.976 | locus YHR200W, strain rpn10, hits give low values 1.01 | locus YIL066C, strain RNR3, hits give low values 1.04 | locus YIL073C, strain SPO22, hits give low values 1.03 | locus YIL125W, strain kgd1, hits give low values 1.01 | locus YIR030C, strain dcg1, hits give low values 1.02 | locus YJL092W, strain hpr5, hits give low values 0.976 | locus YJL095W, strain BCK1 (second series), hits give low values 0.997 | locus YJL095W, strain BCK1, hits give low values 0.999 and 0.941 | locus YJL115W, strain asf1, hits give low values 0.959 | locus YJL129C, strain trk1, hits give low values 0.976 | locus YJL134W, strain LCB3, hits give low values 1.01 | locus YJL154C, strain vps35, hits give low values 0.978 | locus YJL164C, strain tpk1, hits give low values 0.996 | locus YJL166W, strain qcr8, hits give low values 0.978 | locus YJL168C, strain set2, hits give low values 1.01 | locus YJL187C, strain SWE1 (second series), hits give low values 1.01 | locus YJL187C, strain SWE1, hits give low values 0.988 | locus YJR043C, strain POL32, hits give low values 1.02 | locus YJR066W, strain TOR1, hits give low values 0.936
